Compounds with a hit are over-represented: about 0.56% of the library has one in this group of screens.
GALK inh = qHTS Assay for Inhibitors of Human Galactokinase (GALK) | P51570 | Purified GALK, Kinase-Glo residual ATP luminescence | Potency, µM (highest dose often 57.5 µM), inactives show at the highest dose activity change, negative = inhibition, most hits filed as inhibitors | hit rate 0.007% among 270,000; note: potency is the fitted concentration of half-maximal effect; % is set by controls: 0 for no effect and ±100 for the full control effect
Target sequence (P51570 whole entry, looked up): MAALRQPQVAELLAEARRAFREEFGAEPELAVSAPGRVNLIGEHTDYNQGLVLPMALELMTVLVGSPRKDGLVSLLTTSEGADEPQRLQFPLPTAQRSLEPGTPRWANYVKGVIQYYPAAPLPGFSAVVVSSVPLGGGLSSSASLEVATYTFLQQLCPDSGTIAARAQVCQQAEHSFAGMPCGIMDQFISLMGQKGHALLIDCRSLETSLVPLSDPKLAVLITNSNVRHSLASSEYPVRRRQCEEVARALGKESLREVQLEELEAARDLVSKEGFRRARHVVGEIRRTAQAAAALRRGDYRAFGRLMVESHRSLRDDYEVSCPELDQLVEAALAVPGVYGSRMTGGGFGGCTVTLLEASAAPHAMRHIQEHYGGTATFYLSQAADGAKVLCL
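Compounds were pin-transferred into ATP buffer (35 uM final), then GALK plus galactose (5 nM, 100 uM final) was added. After 1 h at room temperature, Kinase-Glo Plus was added and luminescence read after 10 min.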
PKM2 act = qHTS Assay for Activators of Human Muscle isoform 2 Pyruvate Kinase; Pyruvate kinase PKM (Homo sapiens), P14618; purified PKM2, Kinase-Glo ATP luminescence, activation; response scale: 0% is enzyme alone, no compound; Potency, µM (titrated, usually from 57.5 µM), for the others: at the top dose activation, usual class: activators; hit rate 0.34% among 260,000; AID 1631, 2009; note: potency is the fitted concentration of half-maximal effect; % is set by controls: 0 for no effect and ±100 for the full control effect; nearly all actives have a fitted effect of over 55% in size
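Kinase-Glo luminescence reports ATP generated from ADP (0.1 mM) and PEP (0.5 mM) by purified hPK-M2 after 1 h at room temperature, pH 7.2 imidazole buffer; intermediate enzyme activity allows detecting inhibitors and activators.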
KinaseGlo FLuc = Counterscreen for Luciferase (Kinase-Glo TM) Inhibition; hit rate 0.28% among 200,000; Potency, µM (top dose mostly 38.3 µM), inactives show top-dose activity change, negative = inhibition, actives largely listed as inhibitors; Luciferin 4-monooxygenase (Photuris pensylvanica), Q27757; Kinase-Glo luciferase, ATP luminescence, 8 min; note: potency is the fitted concentration of half-maximal effect; % is set by controls: 0 for no effect and ±100 for the full control effect; nearly all actives have a fitted effect of over 60% in size
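Kinase-Glo luciferase light output from ATP and luciferin was measured with 10 uM ATP, within the enzyme's linear range. Buffer: 50 mM imidazole pH 7.2, 50 mM KCl, 7 mM MgCl2, 0.01% Tween 20, 0.05% BSA; luminescence read after 8 min at ambient temperature.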
Tb PFK block = qHTS Assay to Find Inhibitors of T. brucei phosphofructokinase; T. brucei PFK, ADP-Glo luminescence; Potency, µM (titrated, usually from 57.5 µM), inactives show at the highest dose activity, negative = inhibition, actives largely listed as inhibitors; hit rate 0.17% among 330,000; AID 485367, 2010;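 note: potency is the fitted concentration of half-maximal effect; 0% = uninhibited 1x PFK enzyme wells and -100% = no-enzyme wells; nearly all actives have a fitted effect of over 60% in size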
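In TEA buffer at pH 8.0 with 5 mM MgCl2, enzyme (1.25 nM) converted F6P (0.5 mM) and ATP (0.1 mM) for 45 min at room temperature. ADP product was read by luciferase luminescence.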
CBFb RUNX1 block = qHTS Assay for Compounds Blocking the Interaction Between CBF-beta and RUNX1 for the Treatment of Acute Myeloid Leukemia | Runt-related transcription factor 1 (Homo sapiens) + Core-binding factor subunit beta … | AlphaScreen CBFb-His/RUNX1-biotin binding, biochemical | Potency, µM (titrated, usually from 59.8 µM), for the others: at the top dose activity, negative = inhibition, actives largely listed as inhibitors | 230,000 tested, under 10 active | AID 1477, 2009; note: % of control where 0% means no effect
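His-tagged CBF-beta and biotinylated RUNX1 (30 nM each) were premixed 20 min at room temperature, exposed to compound for 15 min, then given nickel-chelate and streptavidin AlphaScreen beads (50 ng each). After 90 min, AlphaScreen signal was read.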
HeLa tox = Secondary assay for Activators of Human Pyruvate Kinase M2 isoform - Cell Titer Glo cytotoxicity assay. shares compounds with PKM2 act. HeLa viability, CellTiter-Glo ATP luminescence, 24 h. 230 tested, under 10 active. activity change, negative = cytotoxicity, % at 57.5 µM; note: % of control where 0% means no effect
Active calls of the source: *; u = inconclusive; x = no result given; [ ] = remark or other dose. Calls come from the whole dose curve; as a rule, active = well fitted curve in the direction sought with a large enough effect; inconclusive = small, poorly fitted or top-dose-only effect, or another doubt; inactive = no such curve, though single readings can be large; an effect the other way counts as inactive or inconclusive.

SMILES	GALK inh	PKM2 act	KinaseGlo FLuc	Tb PFK block	CBFb RUNX1 block	HeLa tox
O=C(NCCCN1CCOCC1)c1ccc(-n2c(=O)c(=O)[nH]c3ccccc32)cc1	x	x	-2%	x	x	x
O=S(=O)(c1ccc2c(c1)OCCO2)N1CCN(S(=O)(=O)c2cc(F)c(F)cc2F)CC1	x	x	x	x	x	-5
C[C@H](C(=O)c1ccccc1)C(c1ccccc1)N1CCOCC1 (stereo not given in full)	x	x	1%[7.66 µM]	x	x	x
Cc1cc2c(s1)c1cnn(Cc3cc(C(F)(F)F)cc(Cl)c3F)c(=O)c1n2C	x	x	x	x	x	14
COc1cccc(-c2nnc3n2N=C(c2c(OC)cccc2OC)CS3)c1	x	x	x	x	2%	x
O=C(NCCN1CCCCC1)c1ccc(-n2c(=O)c(=O)[nH]c3ccccc32)cc1	x	x	1%	x	x	x
CCCCCn1ncc2c3sc(C)cc3n(C)c2c1=O	x	x	x	x	x	-14
Cc1ccc(CN2CCN(Cc3ccc(C)o3)[C@@H](C)C2)o1	x	x	-4%[7.66 µM]	x	x	x
Cn1c(=O)n(Cc2ccccc2F)c2ccccc21	3%	1%	-4%	-3%	-2%	x
COc1ccc(-c2nc3oc4cc(OC)ccc4c(=O)c3c(=O)n2Cc2ccco2)cc1	0%	u	0%	-4%	11%	x
O=C(NCCN1CCN(Cc2ccccc2)CC1)C1c2ccccc2C(=O)N2CCc3ccccc3C12 (stereo not given)	x	2%	1%	-1%	-3%	x
Cc1cc(C)n2nc(SCc3cc(=O)oc4ccc5ccccc5c34)nc2n1	-2%	2.8µM*	-3%	1%	0%	0
O=C(c1ccc2c(=O)n(CC3CCCO3)c(=S)[nH]c2c1)N1CCN(c2ccccc2)CC1 (stereo not given)	1%	-1%	-7%	1%	0%	x
Cc1ccc(S(=O)(=O)N2CCN(C(=O)CSc3ccc(Cl)cc3)CC2)cc1	12%	14µM*	x	-12%	x	x
c1ccc(CN(CCN(Cc2ccccn2)Cc2ccccn2)Cc2ccccn2)nc1	x	x	x	x	10%	x
CC(C)(SCc1ccccc1)[C@H](N)C(=O)O	x	x	-7%[7.66 µM]	x	x	x
COc1ccc(-c2nc3c(c4c2C[C@H](c2ccccc2)OC4)CN(S(=O)(=O)c2ccc(NC(C)=O)cc2)CC3)c(C)c1	x	-1%[11.5 µM]	-5%[7.66 µM]	x	-5%[13.1 µM]	x
COc1ccc(C2=Nn3c(nnc3-c3ccc(OC)cc3OC)SC2)cc1	x	x	x	x	3%	x
COc1cc(O)c2c(O)c3c(c4c2c1[C@@]1(C4)C(C)=CCCC1(C)C)[C@H](O)[C@@]1(O)CC(=O)C(C(N)=O)=C(O)[C@]1(O)C3=O	x	x	-8%[7.66 µM]	x	x	x
O=S(=O)(NCCCNS(=O)(=O)c1c(F)cccc1F)c1ccc2c(c1)OCCO2	x	x	x	17%	x	-2
COc1ccc(S(=O)(=O)N2CCN(S(=O)(=O)c3c(F)cccc3F)CC2)cc1	x	x	x	-5%	x	4
CCCCc1nc2c(c3c1C[C@H](C)OC3)CN(C(=O)NCc1ccco1)CC2	x	-4%[11.5 µM]	-3%[7.66 µM]	x	3%[13.1 µM]	x
Cc1nc2cc(NCc3ccccc3O)ccc2n1Cc1ccccc1	4%	5µM*	4%	-17%	u	-12
Cc1cc2c(s1)c1cnn(Cc3c(F)cccc3F)c(=O)c1n2C	x	x	x	x	x	8
O=S(=O)(c1ccc2c(c1)OCCO2)C1CCN(S(=O)(=O)c2c(F)cccc2F)CC1	x	x	x	x	x	u
SMILES	GALK inh	PKM2 act	KinaseGlo FLuc	Tb PFK block	CBFb RUNX1 block	HeLa tox
Cc1ccc(C(=O)Nc2nc3ccc(S(C)(=O)=O)cc3s2)o1	0%	-28%	13µM*	-7%	-1%	x
CCOC(=O)c1sc(NC(=O)CSc2nnnn2-c2ccccc2)nc1C	-4%	2%	1%	1%	6%	x
C[C@H]1CC2[C@@H]3CCC4=CC(=O)C=C[C@]4(C)[C@@]3(F)[C@@H](O)C[C@]2(C)[C@@]1(O)C(=O)CO (stereo not given in full)	x	x	0%	x	-2%	x
CC[C@H](C)[C@H](NC(=O)[C@H](CCCN=C(N)N)NC(=O)[C@H](CCCN=C(N)N)NC(=O)[C@H](CC(C)C)NC(=O)[C@H](Cc1ccccc1)NC(=O)CNC(=O)CN)C(=O)N[C@@H](CCCN=C(N)N)C(=O)N1CCC[C@H]1C(=O)N[C@@H](CCCCN)C(=O)N[C@@H](CC(C)C)C(=O)N[C@@H](CCCCN)C(=O)O	x	x	x	x	26%	x
O=[N+]([O-])c1cccc(S(=O)(=O)c2ccc(NCCOCCO)c([N+](=O)[O-])c2)c1	0%	x	x	2%	x	x
O=C(NCCN1CCCCC1)c1ccc(Cc2nc3ccccc3[nH]2)cc1	x	x	-3%	x	x	x
CCN1CCN(c2nc(C)nc3c2sc(=S)n3C)CC1	-1%	-13%	3%	19µM*	-2%	x
